Bioassay records deposited in PubChem BioAssay by National Center for Advancing Translational Sciences (NCATS).
This is a sample that favours compounds with a hit; in the whole collection about 19% have one here.
TDP1 cell noCPT: qHTS for Inhibitors of human tyrosyl-DNA phosphodiesterase 1 (TDP1): qHTS in cells in absence of CPT; 420,000 tested, 15% active; DT40 Tdp1-/- hTDP1 cells, no CPT, ATP luminescence, 48 h; AID 686978, 2013; Potency, µM (titrated, usually from 46.2 µM), usual class: inhibitors; note: nearly all actives have a fitted effect of over 55% in size
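Growth of hTDP1-complemented DT40 Tdp1-knockout cells is measured by ATP luminescence after at least 48 hr compound exposure at 37 °C, with DMSO substituting for the 20 nM CPT used in the parallel screen.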
KB-3-1 cytotox: KB-3-1 parental cell cytotoxicity; 400,000 tested, 1.4% active; Potency, µM (highest dose often 46.1 µM), actives largely listed as cytotoxic; AID 1347075; KB-3-1 viability, CellTiter-Glo ATP luminescence, 72 h; note: nearly all actives have a fitted effect of over 60% in size
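Viability of parental KB-3-1 cells, measured by CellTiter-Glo luminescence, followed a 72 h incubation at 37 °C with pinned compounds in phenol-red-free DMEM containing 10% FBS.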
KB-V1 cytotox: kills drug-selected multidrug resistant KB-V1 cells; KB-V1 MDR cells viability, CellTiter-Glo, 72 h; Potency, µM (titrated, usually from 46.1 µM), usual class: cytotoxic; AID 1347076; 400,000 tested, 3.4% active; note: nearly all actives have a fitted effect of over 60% in size
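In this primary screen, KB-V1 cells overexpressing P-gp are incubated with library compounds (lowest to highest concentration) for 72 h at 37 degrees C before a luminescent ATP viability read.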
TDP1 cell CPT: growth inhibition of DT40 Tdp1-/-;hTDP1 cells with camptothecin (screen for TDP1 inhibitors) | 420,000 tested, 12% active | Potency, µM (highest dose often 46.2 µM), most hits filed as inhibitors | chicken DT40 Tdp1-/-;hTDP1 cells + 20 nM CPT, ATP luminescence, 48 h | AID 686979; note: nearly all actives have a fitted effect of over 55% in size
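Chicken DT40 Tdp1-/- cells stably complemented with human TDP1 were seeded at 400 cells/well in medium containing 20 nM camptothecin, exposed to pin-transferred compounds, and grown at 37 °C for at least 48 hr. Viability was read as ATP luminescence.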
HT1080 IDH1KD tx: HT-1080 IDH1 knockdown cell toxicity (counter line); HT-1080 IDH1 knockdown viability, ATP luminescence, 48 h; Potency, µM (series often up to 46.1 µM), most hits filed as cytotoxic; 360,000 tested, 2% active; AID 686971
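After a 2 h attachment period, IDH1KD HT-1080 cells took pin-transferred compound for 48 h at 37 °C; ATP-based luminescence after 10 min room-temperature reagent incubation reported viability.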
HT1080NT lethal: kills 2HG-producing HT-1080-NT fibrosarcoma cells | HT-1080-NT fibrosarcoma viability, CellTiter-Glo ATP luminescence, 48 h | Potency, µM (highest dose often 46.1 µM), hits mostly cytotoxic | 360,000 tested, 1.6% active | AID 686970;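 note: NT is the 2HG producing partner of a matched IDH1 knockdown line; nearly all actives have a fitted effect of over 55% in size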
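Luminescent CellTiter-Glo readout after 48 hours of compound exposure at 37 degrees C defined viability of HT-1080-NT cells. Activity was normalized to DMSO wells and cell-free media wells; concentration-response curves were fitted and assigned curve classes.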
Of the large screens only hits and unclear results are named; the others gave an inactive call. Calls come from the whole dose curve; as a rule, active = well fitted curve in the direction sought with a large enough effect; inconclusive = small, poorly fitted or top-dose-only effect, or another doubt; inactive = no such curve, though single readings can be large; an effect the other way counts as inactive or inconclusive.

COc1cccc(N(CC(=O)N2CCCC2)S(C)(=O)=O)c1	none
O=C(NC(=S)Nc1ccc2ncccc2c1)c1ccccc1	TDP1 cell noCPT inconclusive, KB-3-1 cytotox inconclusive
O=C(CN1C(=O)c2cccc3cccc1c23)N1CCN(Cc2ccc3c(c2)OCO3)CC1	TDP1 cell noCPT 20.6µM, KB-V1 cytotox inconclusive, TDP1 cell CPT inconclusive
CCN(CC)C(=O)CSc1nc2c(sc(=S)n2-c2ccccc2)c(=O)n1Cc1ccco1	TDP1 cell noCPT inconclusive, KB-3-1 cytotox inconclusive, KB-V1 cytotox inconclusive, TDP1 cell CPT 23µM
CC1(C)OC2OC(C3COC(=O)O3)C(OC(=O)c3ccccc3)C2O1 (stereo not given)	KB-V1 cytotox inconclusive
COc1ccccc1C(=O)Oc1c(Sc2ccccc2)c(C)nn1C(C)(C)C	TDP1 cell noCPT 15µM, TDP1 cell CPT inconclusive (no result: HT1080 IDH1KD tx, HT1080NT lethal)
Cc1c(Cc2ccccc2)c(=O)oc2cc(OC(C)C(=O)NCC3CCC(C(=O)O)CC3)c(Cl)cc12 (stereo not given)	none
CC(=O)OC[C@H]1O[C@@H](Sc2cccc3cccnc23)[C@H](OC(C)=O)[C@@H](OC(C)=O)[C@H]1OC(C)=O	TDP1 cell CPT 18µM
Cc1ccc(CN(C)C2CCN(C)CC2)cc1	TDP1 cell CPT inconclusive
COc1ccc(C2/C=C\CN(CC3CC3)CC(=O)N2Cc2ccc(F)cc2)cc1 (stereo not given)	TDP1 cell noCPT inconclusive, TDP1 cell CPT inconclusive
CCCCn1c(N)c(N(CCOC)C(=O)c2oc3ccc(OCC)cc3c2C)c(=O)[nH]c1=O	none
COC(=O)c1ccc(COC(=O)C2CCN(S(=O)(=O)c3c(C)cc(C)cc3C)CC2)o1	none
N#Cc1ccc(OCC(=O)NNC(=S)NC2CCCCC2)cc1	TDP1 cell CPT inconclusive
Cc1ccc(-n2c(-c3ccco3)nc3nc4ccccc4nc32)cc1	none
Cc1ccc(C)c(C(C)NC(=S)NC2CCCCC2)c1 (stereo not given)	TDP1 cell noCPT inconclusive, KB-3-1 cytotox inconclusive, KB-V1 cytotox inconclusive, TDP1 cell CPT 25.9µM, HT1080 IDH1KD tx inconclusive, HT1080NT lethal inconclusive
c1ccc(CNc2ncnc3nc(N4CCOCC4)[nH]c23)cc1	KB-3-1 cytotox inconclusive, TDP1 cell CPT inconclusive (no result: HT1080 IDH1KD tx, HT1080NT lethal)
CC(CCc1ccccc1)N(C)CC(O)c1cccc([N+](=O)[O-])c1 (stereo not given)	TDP1 cell noCPT inconclusive
O=C(COc1ccc(F)cc1)Nc1ccc2nc(SCC(=O)N3CCc4ccccc43)sc2c1	TDP1 cell noCPT 2.6µM, TDP1 cell CPT 2.6µM (no result: HT1080 IDH1KD tx, HT1080NT lethal)
C[C@@H](C(=O)NCCc1ccccc1)N1C(=O)N2CCc3c([nH]c4ccccc34)[C@@]2(C)C1=O	TDP1 cell noCPT inconclusive, TDP1 cell CPT 18.4µM
CCc1ccc(NC(=O)c2c(Cl)nc(C)c(Cl)c2C)cc1	TDP1 cell noCPT 26µM, KB-3-1 cytotox inconclusive, KB-V1 cytotox inconclusive, TDP1 cell CPT inconclusive, HT1080 IDH1KD tx inconclusive
Cc1ccc(OCC(=O)N2CCc3ccccc32)c([N+](=O)[O-])n1	KB-3-1 cytotox 23µM
CCc1ccc2c(c1)[C@H]1OCC[C@H]1[C@@H](c1cccs1)N2	TDP1 cell noCPT 7.3µM, KB-3-1 cytotox 13µM, KB-V1 cytotox inconclusive, TDP1 cell CPT 13µM, HT1080 IDH1KD tx 3.7µM, HT1080NT lethal 4.1µM
COc1cccc(C2(c3cccc(OC)c3)CC2C(=O)Nc2cccc3ccccc23)c1 (stereo not given)	TDP1 cell noCPT 26µM, TDP1 cell CPT inconclusive
CS(=O)(=O)c1ccc(Nc2nc(C(N)Cc3ccccc3)cs2)cc1 (stereo not given)	TDP1 cell noCPT 21µM, TDP1 cell CPT inconclusive
COc1ccc(C2(c3ccc(OC)cc3)NC(=O)N(CC(=O)NC3CCCC3)C2=O)cc1	none
O=C(NCC1CC1)C1Cc2c(-c3ccccc3Oc3ccccc3)ccnc2O1 (stereo not given)	TDP1 cell CPT inconclusive
Cc1cccc(NC(=O)C2C3CCCCC32)c1 (stereo not given)	KB-V1 cytotox inconclusive
O=C(O)C1=C[C@@H](c2ccc(C(F)(F)F)cc2)C[C@@H](OCCCCO)O1	none
Cc1cc(NC(=O)CSc2nc3cc(C(=O)NCCCOC(C)C)ccc3c(=O)n2Cc2ccco2)no1	TDP1 cell noCPT inconclusive, KB-3-1 cytotox inconclusive, TDP1 cell CPT 18µM
CN(C(=O)c1cccc(NC(=O)Cc2ccc(NC(=O)C3CCCN(C(=O)CCc4ccccc4)C3)cc2)c1)C1CC1 (stereo not given)	TDP1 cell noCPT 16.4µM, KB-3-1 cytotox inconclusive, TDP1 cell CPT inconclusive
C#CCNCCS(=O)(=O)N(Cc1ccc(Br)cc1)[C@@H](C)C(=O)O	none
COc1cccc(CNC(=O)C2=C(C)C(=O)OC23CCCCCC3)c1	none (no result: HT1080 IDH1KD tx, HT1080NT lethal)
CC(C)(C)C(=O)Nc1ccccc1N1CCN(c2ccc(F)cc2)CC1	TDP1 cell noCPT inconclusive, KB-V1 cytotox inconclusive
COC(=O)c1ccc(CSC(=N)N)o1	TDP1 cell noCPT inconclusive, TDP1 cell CPT 16µM
Cc1ccc(S(=O)(=O)N2CCC(C(=O)N(C)C3CCS(=O)(=O)C3)CC2)cc1 (stereo not given)	TDP1 cell noCPT inconclusive, TDP1 cell CPT 23.1µM
COc1ccc(NC(=O)NN(C(=O)c2ccccc2)C(C)(C)C)cc1	KB-V1 cytotox inconclusive
